The full ranking holds about 16,000 sequences; the median of “rpm ratio (pull-down/input)” is about 0.5, and the highest 2% start at about 5.5. Only a selection was taken, and the highest values are over-represented in it overall.

This assay concerns the target T1, MBP-FoxP3dN (Mus musculus, UniProt Q99JB6 188-423).
T1 sequence: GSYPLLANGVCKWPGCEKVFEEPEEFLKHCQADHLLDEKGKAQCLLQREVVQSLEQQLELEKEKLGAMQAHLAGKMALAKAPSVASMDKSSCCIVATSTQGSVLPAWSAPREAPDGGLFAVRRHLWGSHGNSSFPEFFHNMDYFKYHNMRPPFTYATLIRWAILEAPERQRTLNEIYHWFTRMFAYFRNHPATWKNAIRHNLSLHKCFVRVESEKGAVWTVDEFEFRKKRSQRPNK
As to the kind of experiment: PD-seq (MBP pull-down with sequencing); 20 mM Tris-HCl pH 7.5, 100 mM NaCl, 1.5 mM MgCl2, 0.4 uM protein, 0.1 uM dsDNA library, 30 min, room temperature, amylose pull-down; high values mean tight binding. As to conditions: protein: recombinant; tags: His6-MBP; chain copies: 2; dsDNA, one strand shown. In a few lines:
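Mouse FoxP3 or FoxP1 fragment lacking the N-terminus, His6-MBP-tagged and expressed in E. coli, was incubated at 0.4 µM with 0.1 µM Klenow-filled degenerate double-stranded DNA library for 30 min at room temperature in Tris pH 7.5 buffer with NaCl and MgCl2. Complexes captured on amylose resin were washed three times and their DNA sequenced on Illumina. Binding is reads-per-million enrichment of pull-down over input, replicates pooled.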
“GATGATTGTTCTCCCAGCTGATGAATTGGACCATTCGAGTAAACAAATTTTCCTAATCTTTCTGTTCAAGCGCCATCTAC”: the binding signal was 0.374 RPM ratio (pull-down/input).
As to “GATGATTGTTCTCCCAGCTGATGAATTTTAGCATTCGAGTAAACAAATTTTCCTAATCTTTCTGTTCAAGCGCCATCTAC”, the binding signal is 5.97 RPM ratio (pull-down/input).
In the case of “GATGATTGTTCTCCCAGCTGATGAATTTTTGTGTTCGAGTAAACAAATTTTCCTAATCTTTCTGTTCAAGCGCCATCTAC”, the binding signal is 1.04 RPM ratio (pull-down/input).
The result for “GATGATTGTTCTCCCAGCTGATGAATTGTTTCTTTCGAGTAAACAAATTTTCCTAATCTTTCTGTTCAAGCGCCATCTAC” reads 1.93 RPM ratio (pull-down/input).
The result for “GATGATTGTTCTCCCAGCTGATGAATTGCATCCATCGAGTAAACAAATTTTCCTAATCTTTCTGTTCAAGCGCCATCTAC” reads 5.42 RPM ratio (pull-down/input).
Turning to “GATGATTGTTCTCCCAGCTGATGAATTTGCCCACTCGAGTAAACAAATTTTCCTAATCTTTCTGTTCAAGCGCCATCTAC”, the binding signal was 0.555 RPM ratio (pull-down/input).
Next, “GATGATTGTTCTCCCAGCTGATGAATTCTTTCCCTCGAGTAAACAAATTTTCCTAATCTTTCTGTTCAAGCGCCATCTAC”: 0.206 RPM ratio (pull-down/input).
Next, “GATGATTGTTCTCCCAGCTGATGAATTATTTTACTCGAGTAAACAAATTTTCCTAATCTTTCTGTTCAAGCGCCATCTAC”: 0.529 RPM ratio (pull-down/input); “GATGATTGTTCTCCCAGCTGATGAATTCTTAATCTCGAGTAAACAAATTTTCCTAATCTTTCTGTTCAAGCGCCATCTAC”: 0.28 RPM ratio (pull-down/input).
The result for “GATGATTGTTCTCCCAGCTGATGAATTGATGCCATCGAGTAAACAAATTTTCCTAATCTTTCTGTTCAAGCGCCATCTAC” reads 3.67 RPM ratio (pull-down/input); that for “GATGATTGTTCTCCCAGCTGATGAATTGTGAGGCTCGAGTAAACAAATTTTCCTAATCTTTCTGTTCAAGCGCCATCTAC”, 0.816 RPM ratio (pull-down/input); that for “GATGATTGTTCTCCCAGCTGATGAATTAGCTGCTTCGAGTAAACAAATTTTCCTAATCTTTCTGTTCAAGCGCCATCTAC”, 0.674 RPM ratio (pull-down/input).
“GATGATTGTTCTCCCAGCTGATGAATTTCGTGCATCGAGTAAACAAATTTTCCTAATCTTTCTGTTCAAGCGCCATCTAC”: the binding signal was 1.22 RPM ratio (pull-down/input).
Next, “GATGATTGTTCTCCCAGCTGATGAATTTGAATTTTCGAGTAAACAAATTTTCCTAATCTTTCTGTTCAAGCGCCATCTAC”: 0.538 RPM ratio (pull-down/input); “GATGATTGTTCTCCCAGCTGATGAATTATGCCTGTCGAGTAAACAAATTTTCCTAATCTTTCTGTTCAAGCGCCATCTAC”: 5.87 RPM ratio (pull-down/input); “GATGATTGTTCTCCCAGCTGATGAATTCTGCATCTCGAGTAAACAAATTTTCCTAATCTTTCTGTTCAAGCGCCATCTAC”: 6.75 RPM ratio (pull-down/input).
The result for “GATGATTGTTCTCCCAGCTGATGAATTAGAAGGATCGAGTAAACAAATTTTCCTAATCTTTCTGTTCAAGCGCCATCTAC” reads 0.225 RPM ratio (pull-down/input).
Next, “GATGATTGTTCTCCCAGCTGATGAATTACAAGCTTCGAGTAAACAAATTTTCCTAATCTTTCTGTTCAAGCGCCATCTAC”: 0.518 RPM ratio (pull-down/input); “GATGATTGTTCTCCCAGCTGATGAATTTGTGCTCTCGAGTAAACAAATTTTCCTAATCTTTCTGTTCAAGCGCCATCTAC”: 2.89 RPM ratio (pull-down/input).
With “GATGATTGTTCTCCCAGCTGATGAATTACGCGCATCGAGTAAACAAATTTTCCTAATCTTTCTGTTCAAGCGCCATCTAC”, the binding signal is 1.54 RPM ratio (pull-down/input).
In the case of “GATGATTGTTCTCCCAGCTGATGAATTCGAACTTTCGAGTAAACAAATTTTCCTAATCTTTCTGTTCAAGCGCCATCTAC”, the binding signal is 0.271 RPM ratio (pull-down/input).
Next, “GATGATTGTTCTCCCAGCTGATGAATTGGTTATTTCGAGTAAACAAATTTTCCTAATCTTTCTGTTCAAGCGCCATCTAC”: 3.1 RPM ratio (pull-down/input); “GATGATTGTTCTCCCAGCTGATGAATTCTCCATGTCGAGTAAACAAATTTTCCTAATCTTTCTGTTCAAGCGCCATCTAC”: 0.249 RPM ratio (pull-down/input).
The result for “GATGATTGTTCTCCCAGCTGATGAATTAACACCTTCGAGTAAACAAATTTTCCTAATCTTTCTGTTCAAGCGCCATCTAC” reads 0.408 RPM ratio (pull-down/input); that for “GATGATTGTTCTCCCAGCTGATGAATTCTTGCTGTCGAGTAAACAAATTTTCCTAATCTTTCTGTTCAAGCGCCATCTAC”, 0.508 RPM ratio (pull-down/input).
The result for “GATGATTGTTCTCCCAGCTGATGAATTCATATTGTCGAGTAAACAAATTTTCCTAATCTTTCTGTTCAAGCGCCATCTAC” reads 1.06 RPM ratio (pull-down/input).
For “GATGATTGTTCTCCCAGCTGATGAATTCTTGGGATCGAGTAAACAAATTTTCCTAATCTTTCTGTTCAAGCGCCATCTAC”, the binding signal was 0.227 RPM ratio (pull-down/input).
The result for “GATGATTGTTCTCCCAGCTGATGAATTGACTATGTCGAGTAAACAAATTTTCCTAATCTTTCTGTTCAAGCGCCATCTAC” reads 0.449 RPM ratio (pull-down/input).
For the sequence “GATGATTGTTCTCCCAGCTGATGAATTCTAAAGCTCGAGTAAACAAATTTTCCTAATCTTTCTGTTCAAGCGCCATCTAC”, the binding signal was 0.248 RPM ratio (pull-down/input).
“GATGATTGTTCTCCCAGCTGATGAATTTGCATATTCGAGTAAACAAATTTTCCTAATCTTTCTGTTCAAGCGCCATCTAC”: the binding signal is 2.72 RPM ratio (pull-down/input).
The result for “GATGATTGTTCTCCCAGCTGATGAATTGGTGAGATCGAGTAAACAAATTTTCCTAATCTTTCTGTTCAAGCGCCATCTAC” reads 0.341 RPM ratio (pull-down/input).

These data come from paper PMC12820563, “FoxP3 forms a head-to-head dimer in vivo and stabilizes its multimerization on adjacent microsatellites”.
